Source: PubChem BioAssay
The entries come from a sample that favours hits as a whole.
Pf Dd2 growth = inhibitors of Plasmodium falciparum Dd2 growth; P. falciparum Dd2 growth, SYBR Green, 72 h; Potency, µM (titrated, usually from 28.9 µM), for the others: at the top dose activity, negative = inhibition, usual class: inhibitors; 120,000 compounds, 4.3% hits; AID 1347417; active means well fitted inhibition curve with a large enough effect;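 further: plate controls were DMSO vehicle for no effect and reference drug for full effect; nearly all actives have a fitted effect of over 65% in size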
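Readout: SYBR Green fluorescence, 485 nm excitation, 535 nm emission, after ~16 h lysis at 37C. Before that, Dd2-infected red cells (2.5% hematocrit) grew 72 h with compound, 29 uM top final concentration.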
* marks the source's active call; other numbers are inactive results; i = inactive; [ ] = remark or other dose. Potency means the concentration at half of the fitted maximal effect.

SMILES	Pf Dd2 growth
O=c1[nH]c(N2CCOCC2)nc2c1CCN(Cc1ccccc1Br)CC2	1.3µM*
CC1=C[C@@H](CN2CCC[C@H]2CO)[C@H](C(C)C)C[C@H]1Cc1nnc(-c2cncn2C)o1	-33%[44.1 µM]
CCN1CCN(Cc2c(O)ccc3cc(-c4ccc(OC)cc4)c(=O)oc23)CC1	5.6µM*
Cc1ccc(N(CC(=O)Nc2ccc(OC(F)(F)F)cc2)S(=O)(=O)c2c(C)noc2C)cc1	-16%
O=C(c1csc2nc(-c3cccc(C(F)(F)F)c3)cn12)N1CCN2CCCC2C1 (stereo not drawn)	i
CCOc1ccccc1NC(=O)N1CCC(N2C(=O)C3(CCCC3)C2c2ccccc2)CC1 (stereo not drawn)	8.9µM*
Cc1cc(C)cc(N2CC(c3nc(-c4cccc(Cl)c4)no3)CC2=O)c1 (stereo not drawn)	32%
O=C1CC(C(=O)O)C2(CCN(C(=O)c3ccc4c(c3)OCO4)CC2)N1 (stereo not drawn)	5%
Cc1cnc(-c2cccnc2)n1C1CCCN(C(=O)C2CC2)C1 (stereo not drawn)	-22%
CC(C)Oc1ccc2c(NC(=O)c3ccon3)nn(CC(F)(F)F)c2c1	-8%
Cc1ccc(C(=O)NC2CCN(c3cc(-c4ccc(F)cc4)[nH]n3)C2)cc1C (stereo not drawn)	13µM*
COCCCNC(=O)c1ccc2nc(Cc3ccc(OC)cc3)oc2c1	i
O=C(NCCCc1nc2ccccc2n1Cc1ccc(Cl)cc1)C1CCCCC1	i
CC1CCCN(Cc2cn3c(-c4cccc(Br)c4)nnc3s2)C1 (stereo not drawn)	22%
COCCOC1CCOC2(CCN(C(=O)Nc3ccccc3F)CC2)C1 (stereo not drawn)	13µM*
CNC(=O)[C@@H]1CN(C(=O)c2cccc(OC)c2C)C[C@H]1COC	7%
COc1ccc(-c2noc(-c3cccn3CC(=O)N3CCc4ccccc43)n2)cc1F	25%
COC(=O)c1ccc(NC(=O)CC2Nc3cc(C)c(C)cc3NC2=O)cc1 (stereo not drawn)	4µM*
COc1cc(NC(=O)c2oc3c(c2C)-c2nn(Cc4cccc(Cl)c4)cc2CC3)cc(OC)c1	-28%
CC1(COc2cccnc2)COc2ccc(C(=O)N3CCOCC3)cc2N1 (stereo not drawn)	i
CCOC(=O)c1cc2c(=O)n3ccccc3nc2n(CC(C)C)c1=NC(=O)c1cc2ccccc2o1	3%
COc1ccc(C2Cn3nnc(-c4noc(COc5cccc(C)c5)n4)c3CO2)cc1 (stereo not drawn)	10µM*
CCOc1ccc(-c2csc(-c3nc(-c4ccc(Br)s4)cs3)n2)cc1	4%
O=C(c1ccccc1F)N1CCC(Cc2nc(-c3cnccn3)no2)CC1	3%
COC(=O)c1cc(NC(=O)c2nn(C)c3c2COc2ccccc2-3)cc(C(=O)OC)c1	16%
SMILES	Pf Dd2 growth
O=C(NCc1cccc(F)c1)c1cnc2c(c1)N(C(=O)CCc1ccccc1)CCC2	i
COc1ccc(CCc2nc(C3CC(=O)N(Cc4ccccc4OC)C3)no2)cc1 (stereo not drawn)	-5%
CCn1c2ccccc2c2cc(CN3CCN(Cc4cc(OC)c(O)c(OC)c4)CC3)ccc21	11µM*
O=C(Cn1c(=O)oc2ccccc21)N1CCCC(Cc2noc(-c3ccncc3)n2)C1 (stereo not drawn)	1%
CCCCN(C)S(=O)(=O)c1ccc(C(=O)Nc2sc3c(c2C(=O)OCC)CCN(C(C)C)C3)cc1	6.3µM*
O=C(c1cn(CCCc2ccccc2)nn1)N1CCC(OCc2cccnc2)CC1	-10%
COc1ccc(-c2ccc3nnc(CNC(=O)c4cccc(C#N)c4)n3n2)cc1	i
COc1ccc(Cl)cc1C(=O)NCc1nnc2c(-c3nc(C(C)C)no3)cccn12	1.8µM*
Cc1ccc(N2C(=O)CS(=O)(=O)C23C(=O)N(Cc2ccc(Cl)cc2)c2ccccc23)cc1C (stereo not drawn)	2.2µM*
O=C1CC2(CCN(Cc3ccc(C(F)(F)F)cc3)CC2)Oc2cc(Cl)ccc21	i
COc1ccc(CCNC(=O)CCCn2c(=O)c3ccccc3n(CC(=O)Nc3c(C)cc(C)cc3C)c2=O)cc1OC	-7%
COc1cc(-c2noc(-c3ccc(NCC4CCCO4)c([N+](=O)[O-])c3)n2)cc(OC)c1OC (stereo not drawn)	1%
Cc1ccc(C(=O)N2CCC3(CC2)CCN(CCc2ccccc2)c2ccccc2O3)cc1	11µM*
COc1ccc(N2CCN(C(=O)c3ccc4c(c3)N(C)C3CCCCCN3C4=O)CC2)cc1 (stereo not drawn)	i
COc1ccccc1NC(=O)C1=C(C)Nc2ncnn2C1c1ccccc1C(=O)O (stereo not drawn)	1.3µM*
Cc1cc(C(=O)NC2CC(c3nnc(CN(C)C)n3C)C2)c2c(C)noc2n1 (stereo not drawn)	-9%
CC(=O)N1CCC(C(=O)NCC(=O)N2CCCCCNC(=O)CC2c2ccccc2)CC1 (stereo not drawn)	38%
CCOCCn1c(=O)n(CCCN(C)C)c2cc(C(=O)O)cnc21	-9%
COc1ccc([C@H]2C[C@@H](O)[C@@H](O)[C@@H]2NCc2cnn(C)c2)cc1	i
COc1cccc(CN2CCOCCNC(=O)[C@H]3CCCC[C@H]32)c1OC	i
O=C(c1ccc(Cl)cc1)N1CCC2(C1)C(=O)N(Cc1ccccc1)c1ccccc12 (stereo not drawn)	-22%
C=C(C)CN(C)C(=O)c1coc(COc2ccc3c(c2)OCO3)n1	-9%
Cc1ccc2c(n1)N(C)[C@H](CO)CCN(Cc1ccc(F)cc1)C2	-3%[44.1 µM]
Cn1cccc1C(=O)N1CC2CC(C1)[C@H]1CCCC(=O)N1C2 (stereo partly drawn)	-4%
CCOc1ccc(S(=O)(=O)Nc2nc3ccccc3nc2Nc2ccc(OC)cc2)cc1	-5%
SMILES	Pf Dd2 growth
Cc1ccc(CNC(=O)c2ccc3c(c2)N(Cc2ccccc2F)C(=O)c2ccccc2S3(=O)=O)cc1	i
CCn1ccc(C(=O)N2CCCCCCN(C)C(=O)[C@@H]3CCC[C@@H]32)n1	11%
COc1ccc(C(=O)N2CCC(Cc3nc(-c4ccccc4)no3)CC2)cc1F	i
COc1ccc(CCN2C(=O)N(c3ccc(F)cc3)C(=O)C2CC(=O)Nc2ccccc2)cc1OC (stereo not drawn)	i
COc1ccc(C(=O)Nc2cccc(OCc3cc(=O)n4c5c(sc4n3)CCCC5)c2)cc1OC	-8%
Cc1ccccc1NC(=O)Cc1c[nH]c2ncc(-c3cnn(C)c3)cc12	-13%[44.1 µM]
CC1(Cc2ccc3c(c2)OCO3)CCCN(C(=O)CN2CCCC2=O)C1 (stereo not drawn)	-6%
CCN(CC)C(=O)CSc1nc(-c2ccc(C)cc2)nc2c1Cc1c(CO)cnc(C)c1O2	10µM*
Cc1ccc2c(c1)nc1n2[C@@H](CNCc2nc3ccccc3n2C)COC1	i
CN1CCC(C(=O)N2Cc3ccccc3CC3(CCCN(CC4CCNC4)C3)C2)CC1 (stereo not drawn)	8%
O=C1c2c(nc(COc3ccc(F)cc3)n2Cc2ccccc2)NCCN1CCOc1ccccc1	5.6µM*
CN1CCC(C(=O)N2CCC3(CC2)C(=O)NCN3C(=O)Cc2ccccc2)CC1	-8%
CN(C)[C@H]1CCCCN(C(=O)c2ccc(CSc3ccccn3)cc2)C1	i
COCCN1CCNc2nc(COc3ccccc3OC(F)(F)F)n(Cc3ccccc3)c2C1=O	i
CNc1ncccc1C(=O)N1CCC(O)(c2ccc(C)cn2)CC1	-4%
COc1ccc(Cl)cc1Nc1sc(C(=O)c2ccccc2)c(N)c1C(=O)Nc1ccccc1	i
CC(C)N[C@H]1C[C@@H](Cc2cc(CCO)on2)C1(C)C	-9%[44.1 µM]
CC1(C)[C@H](Cc2cc(CCO)on2)C[C@@H]1NCc1cccnc1	1%[44.1 µM]
NCc1cccc(-c2cccc(Cl)c2)c1	13µM*
COc1ccc(CN2CCC3(CC2)C(C(=O)O)CC(=O)N3C)cc1Cl (stereo not drawn)	3%
